Experimental data from ChEMBL document CHEMBL3988442, “University of Dundee, Small-Polar-MMV Screening Library” (2021).
For part of these data: Results with a measured potency or affinity are listed apart.

Assays:
Set-up in all cases: scale not given: direction of the effect not stated beside the values
[1] = target: Protein translocase subunit SecA (Escherichia coli (strain K12)) (UniProt P10408); assay: Assay to Identify E. coli SecA ATPase Inhibitors; assay type: functional; conditions: 30 µM
Protein translocase subunit SecA (Escherichia coli (strain K12)), sequence (P10408 whole entry): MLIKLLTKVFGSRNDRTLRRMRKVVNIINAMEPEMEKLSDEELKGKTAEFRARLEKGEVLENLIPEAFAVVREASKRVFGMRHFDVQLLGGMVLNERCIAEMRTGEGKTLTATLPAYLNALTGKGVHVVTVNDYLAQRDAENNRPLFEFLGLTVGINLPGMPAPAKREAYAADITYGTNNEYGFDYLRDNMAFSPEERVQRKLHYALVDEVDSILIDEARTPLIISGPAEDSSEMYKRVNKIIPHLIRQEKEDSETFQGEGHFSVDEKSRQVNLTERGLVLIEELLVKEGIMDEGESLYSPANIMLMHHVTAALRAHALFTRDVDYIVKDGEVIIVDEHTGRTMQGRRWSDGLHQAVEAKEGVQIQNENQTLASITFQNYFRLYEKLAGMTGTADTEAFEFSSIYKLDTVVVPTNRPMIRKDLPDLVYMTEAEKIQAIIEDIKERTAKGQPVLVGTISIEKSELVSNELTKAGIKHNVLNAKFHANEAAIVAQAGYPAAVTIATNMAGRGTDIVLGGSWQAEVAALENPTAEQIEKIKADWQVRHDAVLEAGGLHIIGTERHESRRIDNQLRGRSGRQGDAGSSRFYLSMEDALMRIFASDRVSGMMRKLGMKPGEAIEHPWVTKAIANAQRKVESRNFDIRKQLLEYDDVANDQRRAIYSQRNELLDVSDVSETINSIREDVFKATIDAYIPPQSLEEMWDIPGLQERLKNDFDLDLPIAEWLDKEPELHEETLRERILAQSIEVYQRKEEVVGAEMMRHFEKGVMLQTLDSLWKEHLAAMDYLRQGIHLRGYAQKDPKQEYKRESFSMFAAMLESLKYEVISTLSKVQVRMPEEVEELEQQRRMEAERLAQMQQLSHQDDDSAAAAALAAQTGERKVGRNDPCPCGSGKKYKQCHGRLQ

[2] = target: T1, Ubiquitin-activating enzyme e1, putative (Leishmania donovani (strain BPK282A1)) (UniProt E9BSI1); assay: Leishmania donovani Ubiquitin Activating Enzyme (LdE1); assay type: functional; conditions: 30 µM
T1 sequence (whole entry): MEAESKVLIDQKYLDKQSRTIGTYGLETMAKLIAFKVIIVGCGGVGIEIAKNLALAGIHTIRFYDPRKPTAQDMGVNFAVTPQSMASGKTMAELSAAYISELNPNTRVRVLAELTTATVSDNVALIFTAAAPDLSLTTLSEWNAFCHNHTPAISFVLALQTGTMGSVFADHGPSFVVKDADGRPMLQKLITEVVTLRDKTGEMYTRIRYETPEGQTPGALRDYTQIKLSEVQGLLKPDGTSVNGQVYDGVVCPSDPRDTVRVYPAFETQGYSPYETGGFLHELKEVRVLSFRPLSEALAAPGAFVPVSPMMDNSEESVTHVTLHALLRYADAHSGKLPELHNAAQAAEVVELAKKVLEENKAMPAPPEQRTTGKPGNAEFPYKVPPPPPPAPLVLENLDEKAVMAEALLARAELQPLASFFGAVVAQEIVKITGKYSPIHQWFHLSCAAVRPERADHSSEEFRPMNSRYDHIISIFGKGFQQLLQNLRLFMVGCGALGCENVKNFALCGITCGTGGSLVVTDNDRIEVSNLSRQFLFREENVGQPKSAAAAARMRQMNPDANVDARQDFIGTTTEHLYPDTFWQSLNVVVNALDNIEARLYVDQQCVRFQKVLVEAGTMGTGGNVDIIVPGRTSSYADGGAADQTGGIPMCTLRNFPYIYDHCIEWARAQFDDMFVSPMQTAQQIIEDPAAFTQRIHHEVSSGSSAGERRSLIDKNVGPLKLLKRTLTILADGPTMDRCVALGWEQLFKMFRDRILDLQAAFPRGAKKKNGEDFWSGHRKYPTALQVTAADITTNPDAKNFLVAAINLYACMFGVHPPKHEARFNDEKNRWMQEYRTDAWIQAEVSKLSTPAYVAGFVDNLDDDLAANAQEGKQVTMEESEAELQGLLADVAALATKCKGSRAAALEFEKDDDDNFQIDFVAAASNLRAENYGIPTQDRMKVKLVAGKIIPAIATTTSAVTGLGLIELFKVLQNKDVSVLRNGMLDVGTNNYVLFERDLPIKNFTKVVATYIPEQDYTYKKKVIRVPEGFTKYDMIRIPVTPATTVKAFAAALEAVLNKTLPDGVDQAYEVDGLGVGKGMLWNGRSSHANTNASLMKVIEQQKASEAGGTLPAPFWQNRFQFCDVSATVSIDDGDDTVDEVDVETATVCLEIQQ

[3] = target: T2, Aspartate--tRNA(Asp/Asn) ligase (Mycobacterium tuberculosis (strain ATCC 25618 / H37Rv)) (UniProt P9WFW3); assay: Assay for Asp RNA synthetase-1 from Mycobacterium tuberculosis; assay type: functional; conditions: 30 µM; note: in the data most compounds retested in dose-response had high values
T2 sequence (whole entry): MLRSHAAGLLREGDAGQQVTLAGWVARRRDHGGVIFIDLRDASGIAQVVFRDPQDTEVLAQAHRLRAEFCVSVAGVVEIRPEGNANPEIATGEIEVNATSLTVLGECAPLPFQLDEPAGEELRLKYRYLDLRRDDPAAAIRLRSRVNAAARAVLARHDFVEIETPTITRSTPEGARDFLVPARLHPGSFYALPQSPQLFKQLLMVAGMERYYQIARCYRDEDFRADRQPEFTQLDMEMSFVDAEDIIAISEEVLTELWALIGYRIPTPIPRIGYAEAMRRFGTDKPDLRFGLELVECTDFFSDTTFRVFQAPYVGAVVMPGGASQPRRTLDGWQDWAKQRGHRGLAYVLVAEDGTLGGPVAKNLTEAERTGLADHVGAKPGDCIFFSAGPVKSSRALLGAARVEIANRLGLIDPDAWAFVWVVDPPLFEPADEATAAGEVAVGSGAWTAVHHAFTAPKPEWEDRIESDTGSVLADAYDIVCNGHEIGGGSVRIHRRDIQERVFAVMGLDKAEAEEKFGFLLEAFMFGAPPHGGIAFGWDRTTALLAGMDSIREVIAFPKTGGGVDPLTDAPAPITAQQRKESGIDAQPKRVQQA

[4] = target: AMP-activated protein kinase, AMPK (Homo sapiens) (UniProt P54646+O43741+P54619+Q9UGJ0+Q9Y478+Q13131+Q9UGI9); assay: AMP-dependent Kinase enzyme assay. An in vitro enzyme assay that detects ADP turnover that is directly proportional to AMPK activity. This uses naive AMPK that is activated during the assay with MK-8722; assay type: functional; conditions: 30 µM
[5] = target: Sialic acid-binding Ig-like lectin 9 (Homo sapiens) (UniProt Q9Y336); assay: Hs-Siglec9 ALPHAscreen SOP 20170721; conditions: 10 µM
Sialic acid-binding Ig-like lectin 9 (Homo sapiens), sequence (Q9Y336 whole entry): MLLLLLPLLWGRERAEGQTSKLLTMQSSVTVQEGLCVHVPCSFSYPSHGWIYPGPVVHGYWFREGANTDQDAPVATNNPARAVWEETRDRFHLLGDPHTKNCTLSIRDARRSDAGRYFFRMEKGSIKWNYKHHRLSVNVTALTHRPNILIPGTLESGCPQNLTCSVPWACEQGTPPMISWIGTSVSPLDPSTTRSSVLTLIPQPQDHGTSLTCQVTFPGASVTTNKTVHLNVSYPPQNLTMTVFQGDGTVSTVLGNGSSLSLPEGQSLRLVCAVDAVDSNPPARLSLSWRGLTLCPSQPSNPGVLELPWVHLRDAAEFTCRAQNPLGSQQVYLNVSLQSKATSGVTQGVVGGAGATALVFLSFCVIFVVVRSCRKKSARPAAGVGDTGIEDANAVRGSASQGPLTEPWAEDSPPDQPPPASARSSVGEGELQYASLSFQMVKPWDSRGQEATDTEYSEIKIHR

[6] = system: Trypanosoma cruzi; assay: Trypanosoma cruzi phosphomannomutase and mannose-1-phosphate guanylyltransferase assay; assay type: functional; conditions: 10 µM
[7] = target: T3, Arginase-2, mitochondrial (Homo sapiens) (UniProt P78540); assay: in vitro enzyme assay to detect the production of urea directly proportional to the activity of Arginase II; assay type: functional; conditions: 33.3 µM; note: in the data most compounds retested in dose-response had high values
T3 sequence (whole entry): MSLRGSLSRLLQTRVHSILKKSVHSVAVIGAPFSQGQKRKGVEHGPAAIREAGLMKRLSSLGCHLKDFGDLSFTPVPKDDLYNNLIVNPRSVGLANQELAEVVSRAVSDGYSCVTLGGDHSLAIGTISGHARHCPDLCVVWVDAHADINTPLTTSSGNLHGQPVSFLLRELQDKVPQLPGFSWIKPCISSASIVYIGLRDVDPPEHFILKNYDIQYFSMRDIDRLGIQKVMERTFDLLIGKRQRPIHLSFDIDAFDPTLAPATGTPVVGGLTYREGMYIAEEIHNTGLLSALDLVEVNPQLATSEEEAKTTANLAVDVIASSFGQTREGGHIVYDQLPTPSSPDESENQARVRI

[8] = target: T4, Proteasome subunit beta (Trypanosoma cruzi) (UniProt O96673); assay: Trypanosoma cruzi proteasome chymotrypsin-like activity (TcProtChymo) assay.; note: in the data most compounds retested in dose-response had high values; assay type: functional; conditions: 9.37 µM
T4 sequence (whole entry): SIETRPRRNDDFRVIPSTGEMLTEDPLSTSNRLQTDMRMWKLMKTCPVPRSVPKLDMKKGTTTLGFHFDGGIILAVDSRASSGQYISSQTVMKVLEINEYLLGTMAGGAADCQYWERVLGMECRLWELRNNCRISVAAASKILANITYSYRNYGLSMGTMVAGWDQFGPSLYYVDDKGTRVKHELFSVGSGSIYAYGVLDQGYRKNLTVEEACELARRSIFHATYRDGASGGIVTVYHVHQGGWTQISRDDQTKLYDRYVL

[9] = species: Homo sapiens; assay: To identify inhibition of the IFN signalling (Jak-Stat) pathway via expression of an eGFP reporter gene under the control of an IFN-stimulated response element (ISRE) containing MxA promoter.; assay type: functional; conditions: 30 µM
[10] = target: Shiga toxin 2 (Escherichia coli O157:H7) (UniProt P09385+P09386); assay: E. coli 0.157:H7 Shiga Toxin SOP - stx2 screening assay; assay type: functional; conditions: 30 µM
[11] = target: T5, Tyrosyl-tRNA synthetase, putative (Trypanosoma cruzi (strain CL Brener)) (UniProt Q4DSP6); assay: Trypanosoma cruzi tyrosyl tRNA synthetase (TcYRS) _High Tyrosine SOP; assay type: functional; conditions: 30 µM; note: in the data most compounds retested in dose-response had high values
T5 sequence (whole entry): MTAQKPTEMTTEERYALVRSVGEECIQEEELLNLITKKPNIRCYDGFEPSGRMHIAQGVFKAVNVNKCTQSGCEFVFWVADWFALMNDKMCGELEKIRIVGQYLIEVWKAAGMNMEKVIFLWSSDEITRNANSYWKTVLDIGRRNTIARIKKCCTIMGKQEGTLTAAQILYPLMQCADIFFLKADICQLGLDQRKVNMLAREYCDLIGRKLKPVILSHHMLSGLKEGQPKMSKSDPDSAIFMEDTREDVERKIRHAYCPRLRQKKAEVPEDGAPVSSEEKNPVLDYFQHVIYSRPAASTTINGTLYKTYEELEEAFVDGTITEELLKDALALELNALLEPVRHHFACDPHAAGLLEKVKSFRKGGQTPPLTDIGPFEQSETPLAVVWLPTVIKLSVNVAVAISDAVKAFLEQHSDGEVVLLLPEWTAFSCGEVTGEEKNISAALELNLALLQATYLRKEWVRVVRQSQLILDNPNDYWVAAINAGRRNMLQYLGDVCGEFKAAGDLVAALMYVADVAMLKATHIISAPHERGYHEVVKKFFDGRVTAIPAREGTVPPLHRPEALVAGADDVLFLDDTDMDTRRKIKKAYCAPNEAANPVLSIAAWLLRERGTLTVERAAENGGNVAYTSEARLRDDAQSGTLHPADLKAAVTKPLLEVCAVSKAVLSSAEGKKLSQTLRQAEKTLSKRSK

[12] = target: T5, Tyrosyl-tRNA synthetase, putative (Trypanosoma cruzi (strain CL Brener)); assay: Trypanosoma cruzi tyrosyl tRNA synthetase (TcYRS) SOP; assay type: functional; conditions: 30 µM
[13] = target: Chromo domain-containing protein 1 (Saccharomyces cerevisiae (strain ATCC 204508 / S288c) (Baker's yeast)) (UniProt P32657); assay: ScCHD-1 Enzyme Inhibition Assay; assay type: functional; conditions: 30 µM; note: in the data most compounds retested in dose-response had high values
Chromo domain-containing protein 1 (Saccharomyces cerevisiae (strain ATCC 204508 / S288c) (Baker's yeast)), sequence (P32657 whole entry, the tested form may be a part): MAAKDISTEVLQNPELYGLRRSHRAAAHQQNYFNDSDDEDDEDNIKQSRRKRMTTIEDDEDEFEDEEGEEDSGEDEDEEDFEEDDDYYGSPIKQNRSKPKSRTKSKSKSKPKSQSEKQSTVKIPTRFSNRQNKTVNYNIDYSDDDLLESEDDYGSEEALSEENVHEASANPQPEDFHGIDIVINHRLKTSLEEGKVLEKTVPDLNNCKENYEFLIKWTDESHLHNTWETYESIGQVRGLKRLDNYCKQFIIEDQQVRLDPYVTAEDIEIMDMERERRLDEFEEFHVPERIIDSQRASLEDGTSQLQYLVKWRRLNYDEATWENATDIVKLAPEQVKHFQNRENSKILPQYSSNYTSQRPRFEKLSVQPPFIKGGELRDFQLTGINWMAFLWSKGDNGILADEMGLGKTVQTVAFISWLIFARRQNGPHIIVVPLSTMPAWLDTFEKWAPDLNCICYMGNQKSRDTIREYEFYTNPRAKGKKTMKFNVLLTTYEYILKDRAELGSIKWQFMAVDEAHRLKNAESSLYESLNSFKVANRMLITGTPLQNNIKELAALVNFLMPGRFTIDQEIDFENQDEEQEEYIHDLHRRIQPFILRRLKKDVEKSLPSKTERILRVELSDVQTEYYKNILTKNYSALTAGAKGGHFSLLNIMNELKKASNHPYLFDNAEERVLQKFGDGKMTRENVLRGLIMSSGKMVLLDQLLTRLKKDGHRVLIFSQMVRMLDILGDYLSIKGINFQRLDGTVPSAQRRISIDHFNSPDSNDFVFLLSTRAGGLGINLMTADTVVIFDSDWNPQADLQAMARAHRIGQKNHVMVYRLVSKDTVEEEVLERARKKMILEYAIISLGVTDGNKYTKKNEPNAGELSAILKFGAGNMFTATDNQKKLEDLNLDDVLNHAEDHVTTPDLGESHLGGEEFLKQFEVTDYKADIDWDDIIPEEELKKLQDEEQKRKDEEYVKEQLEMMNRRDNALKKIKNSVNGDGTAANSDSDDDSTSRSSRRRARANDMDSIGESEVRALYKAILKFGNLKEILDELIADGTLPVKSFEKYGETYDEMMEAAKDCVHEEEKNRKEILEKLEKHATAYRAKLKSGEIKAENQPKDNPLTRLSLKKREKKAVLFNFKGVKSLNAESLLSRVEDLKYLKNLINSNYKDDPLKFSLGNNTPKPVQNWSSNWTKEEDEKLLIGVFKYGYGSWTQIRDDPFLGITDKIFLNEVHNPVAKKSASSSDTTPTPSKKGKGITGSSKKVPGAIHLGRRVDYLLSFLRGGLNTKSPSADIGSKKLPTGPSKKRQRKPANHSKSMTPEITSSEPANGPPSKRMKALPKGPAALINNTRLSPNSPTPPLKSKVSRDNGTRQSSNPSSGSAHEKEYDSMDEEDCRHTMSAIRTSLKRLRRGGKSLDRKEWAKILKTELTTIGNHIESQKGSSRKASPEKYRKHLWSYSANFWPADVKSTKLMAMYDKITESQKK

| Compound | Percent Effect [1] [%] | Percent Effect [2] [%] | Percent Effect [3] [%] | Percent Effect [4] [%] | Percent Effect [5] [%] | Percent Effect [6] [%] | Percent Effect [7] [%] | Percent Effect [8] [%] | Percent Effect [9] [%] | Percent Effect [10] [%] | Percent Effect [11] [%] | Percent Effect [12] [%] | Percent Effect [13] [%] |
| --- | --- | --- | --- | --- | --- | --- | --- | --- | --- | --- | --- | --- | --- |
| Cc1nc(CN2C[C@@H]3OCCN(c4ncc(F)cn4)[C@@H]3C2)cs1 | 0.0245 | 5.33 | -1.08 | 7.05 | 2.47 | -1.74 | -58.6 | 11.3 | -21.1 | 2.24 | 4.17 | 15 | -7 |
| CN(C)c1ncc2c(n1)C1(CCN(Cc3ccccc3)C1)COC2 (configuration not stated) | -2.14 | -5.48 | -5.72 | 3.1 | 1.95 | 2.78 | 1.2 | 10.9 | -0.512 | -67 | 5.21 | 3.7 | -6.91 |
| CN1C(=O)C2(CCN(CCO)C2)c2ccccc21 (configuration not stated) | -3.9 | 10.8 | -3.9 | 5.24 | -5.82 | -4.01 | 0.319 | 24.9 | -2.44 | -6.34 | 1.08 | 12.8 | -1.83 |
| CCN1C[C@H]2C[C@H](C(=O)NCc3cccnc3)[C@@H](C1)O2 | -1.53 | 0 | 4.45 | -69.3 | 5.53 | 1.07 | 2.23 | 11.1 | -10.6 | 2.21 | 3.24 | 10.3 | 2 |
| COCCN1CCC2(COCc3cnc(N4CCOCC4)nc32)C1 (configuration not stated) | -9.09 | 2.67 | -3.07 | 7.61 | -2.45 | -5.91 | -2.1 | 2.03 | 21.1 | -12 | -4.25 | -1.28 | -8.27 |
| Cn1ccnc1CN1CCC2(CC(=O)N(c3cncnc3)C2)C1 (configuration not stated) | -1.68 | 2.7 | -3.41 | 10 | 1.79 | -2.64 | 2.23 | 21.2 | 2.89 | 0.165 | 2.16 | 12.8 | 1.86 |
| COCCO[C@@H]1C[C@H]2CN(C(=O)c3ccc(C)nc3)CCN2C1 | 0.459 | 10.7 | 6.84 | -2.91 | 3.06 | -3.86 | -51.4 | 8.89 | -12.5 | -18.6 | 4.17 | 15 | -6.6 |
| O=C1[C@H]2CN(Cc3cccs3)C[C@H]2CN1c1cncnc1 | -5.75 | 2.6 | -7.76 | 1.57 | 4.28 | -3.25 | -8.28 | 9.65 | 7.38 | -49.4 | 2.15 | 1.24 | 1.9 |
| c1cc(CO[C@@H]2CC[C@H]3[C@H]2OCCN3Cc2ccoc2)ccn1 | -1.76 | 13.5 | 9.49 | 9.36 | -7.31 | -1.66 | 2.23 | 27.1 | 33.2 | 1.68 | 1.08 | 10.3 | 1.36 |
